Records with an inconclusive call do not appear. Where a call stands in place of a potency, no number is given. Activity calls are given as the source filed them. Calls come from the whole dose curve; as a rule, active = well fitted activation curve with a large enough effect in the repeat runs; inconclusive = weak or mixed curves; inactive = flat fitted curve, though single readings scatter.
Potency is the fitted concentration of half-maximal effect.

A short description of the assay: A CellTox Green Cytotoxicity Assay to monitor cytotoxicity in HEK293 cells - 32 hour (AID 1224881). Note: nearly all actives have a fitted effect of over 40% in size. To be noted: CellTox Green fluorescence; series mostly up to 76.8 µM. An excerpt:
National Center for Advancing Translational Sciences [NCATS]
NIH Chemical Genomics Center [NCGC]
U.S. Environmental Protection Agency [EPA]
National Institutes of Environmental Health Sciences [NIEHS]
National Toxicology Program [NTP]
Cell-based models are critical for drug discovery. Determining the natural cytotoxic effects resulting from test compounds is an essential research activity. A CellTox Green Cytotoxicity Assay to monitor cytotoxicity in real time of continues cell culture during 40 hours of the compound treatment was used to screen Tox21 10K library compounds in Hek293 cells. CellTox Green Cytotoxicity Assay is a nonlytic, homogeneous, biofluorescent method to measure cytotoxicity in cell culture after experimental manipulation. The assay system uses a proprietary asymmetric cyanine dye that is excluded from viable cells but preferentially stains the dead cell's DNA. […] Viable cells produce no appreciable increases in fluorescence. Therefore, the fluorescence signal produced by the binding interaction with dead cell DNA is proportional to cytotoxicity.
The mixture of Hek293 cell suspension and reagents were dispensed at 600cells/6 ul/well in 1536-well tissue culture treated black solid bottom plates using a Multidrop dispenser. After the assay plates were incubated at a 37 C/5% CO2 incubator for 5 hours, 23 nL of compounds dissolved in DMSO, positive and negative controls was transferred to the assay plate by a pintool work station. The plates were incubated at 37 C for 40 hours. The fluorescence intensity were measured at 0h, 8h, 16h, 24h, 32h and 40h time points using ViewLux plate reader during compound treatment.
For the molecule `O=[N+]([O-])c1cccc(S(=O)(=O)NCCNS(=O)(=O)c2cccc([N+](=O)[O-])c2)c1`, the Potency result was “inactive”.

On to `CCOC(=O)C(C)Oc1ccc(Oc2nc3ccc(Cl)cc3o2)cc1` (stereo not given), for which the Potency result was “inactive”.

Turning to `O=C(O)c1cccc(O)c1`, the Potency result was “inactive”.

Consider `NCC1CCCC(CN)C1` (stereo not given), for which the Potency result is “inactive”.

On to `C=CC(=O)NCOCC(C)C`, for which the Potency entry was “inactive”.

Take `CCCCC(CC)C(=O)OCCOCCOCCOCCOC(=O)C(CC)CCCC` (stereo not given): the Potency entry was “inactive”.

As for `CC(Cl)C(Cl)Cl` (stereo not given), the Potency was 48.2 µM (active).

Turning to `COc1ccc([C@@H]2Sc3ccccc3NC(=O)[C@@H]2O)cc1`, the Potency result is “inactive”.

As to `O=C(O)c1cccnc1C(=O)O`, the Potency result was “inactive”.

As to `C=CCCCCCCCCCCCCCCCC`, the cytotoxicity increase was -2.25% [at 6.97 µM] (inactive).

For the molecule `CCOC(=N)CC(=O)OCC`, the Potency result is “inactive”.

`CCCCC(CC)CNCC(CC)CCCC` (stereo not given): the Potency entry is “inactive”.

Turning to `CN1Cc2cc(C(=O)N3CCC(C4CCNCC4)CC3)ccc2N[C@@H](CC(=O)O)C1=O`, the Potency result is “inactive”.

For `CN1CCCN=C1/C=C/c1cccs1`, the Potency entry is “inactive”.

Take `c1cnc2c(n1)CCCC2`: the Potency is 43.6 µM (active).

As to `COc1ccc(C(=O)c2cccc(O)c2)c(OC)c1`, the Potency entry was “inactive”.

On to `CCOc1cc(N)c(Cl)cc1C(=O)NCC1CN(Cc2ccc(F)cc2)CCO1` (stereo not given), for which the Potency result is “inactive”.

Regarding `COCCOC`, the Potency result is “inactive”.

Regarding `c1ccc(COCc2ccccc2)cc1`, the Potency entry is “inactive”.

Take `COC(=O)CC(=O)C(C)(C)C`: the Potency result is “inactive”.

Take `CCCC1C(CC)=CC(CC)=CN1c1ccccc1` (stereo not given): the Potency result is “inactive”.

For `Cc1cc(S(=O)(=O)O)ccc1N=Nc1c(O)ccc2ccccc12`, the Potency result was “inactive”.

For `CC1CC(O)CC(C)(C)C1` (stereo not given), the Potency entry is “inactive”.

With `C=CC(=C)CCCC(C)(C)OC(C)=O`, the Potency result is “inactive”.

On to `N#C[C@@H]1C[C@@H]2C[C@@H]2N1C(=O)[C@@H](N)C12CC3CC(CC(O)(C3)C1)C2`, for which the Potency result was “inactive”.

For `ON(Cc1ccccc1)Cc1ccccc1`, the Potency result was “inactive”.

In the case of `CCCCC(CC)COC(=O)COc1ccc(Cl)cc1C` (stereo not given), the Potency result is “inactive”.

For `CC(C)(CCl)c1ccccc1`, the Potency entry is “inactive”.

Regarding `Cc1ccnc2ccccc12`, the Potency result is “inactive”.

In the case of `Cc1oncc1C(=O)Nc1ccc(C(F)(F)F)cc1`, the Potency entry was “inactive”.

In the case of `CCCCOC(=O)CCS`, the Potency entry was “inactive”.

Regarding `O=C(O)Cc1ccc(-c2ccccc2)cc1`, the Potency entry was “inactive”.

In the case of `Cc1ccc(S(=O)(=O)NC2CCCCC2)cc1`, the Potency result was “inactive”.

Take `Cc1nc2ccccc2s1`: the Potency result was “inactive”.

For the molecule `O=C(C(=O)c1ccccc1)c1ccccc1`, the Potency result is “inactive”.

Take `Nc1ccc(S(=O)(=O)O)cc1`: the Potency entry is “inactive”.

In the case of `CN1C(=O)CC(C)(c2ccccc2)C1=O` (stereo not given), the Potency entry is “inactive”.

Consider `CCOC(=O)OCC`, for which the Potency result was “inactive”.

Turning to `NC(=O)Nc1ccc(Cl)c(Cl)c1`, the Potency entry is “inactive”.

For `C[Si](NC1CCCCC1)(NC1CCCCC1)NC1CCCCC1`, the Potency entry is “inactive”.

The values above are taken from PubChem BioAssay (Tox21).
